# Unmarked numbers belong to inactive results. Calls of active or inactive are those of the source.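 Rule for the calls: active = normalized viability below 100% at a tested concentration; inactive = the rest.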
# Experiment: drug combination growth inhibition, ovarian cancer – cell-based, oncology-focused library, rucaparib conditional, profiling panel (AID 1508598)
# Conditions: patient-derived ovarian cancer cells, CellTiter-Glo viability, 144 h, active compounds read low
# [1] = at 5 µM, OCI-P5x cells, with rucaparib 20 µM, 100% = cells with rucaparib alone
# [2] = at 5 µM, OCI-P5x cells, without rucaparib
# [3] = at 0.000305 µM, OCI-C5x cells, with rucaparib 10 µM, 100% = cells with rucaparib alone
# [4] = at 0.000305 µM, OCI-C5x cells, without rucaparib
# [5] = at 0.000305 µM, OCI-P5x cells, with rucaparib 20 µM, 100% = cells with rucaparib alone
# [6] = at 0.000305 µM, OCI-P5x cells, without rucaparib
# [7] = at 0.00122 µM, OCI-C5x cells, with rucaparib 10 µM, 100% = cells with rucaparib alone
# [8] = at 0.00122 µM, OCI-C5x cells, without rucaparib
# [9] = at 0.00122 µM, OCI-P5x cells, with rucaparib 20 µM, 100% = cells with rucaparib alone
# [10] = at 0.00122 µM, OCI-P5x cells, without rucaparib
# [11] = at 0.00488 µM, OCI-C5x cells, with rucaparib 10 µM, 100% = cells with rucaparib alone
# [12] = at 0.00488 µM, OCI-C5x cells, without rucaparib
# [13] = at 0.00488 µM, OCI-P5x cells, with rucaparib 20 µM, 100% = cells with rucaparib alone
# [14] = at 0.00488 µM, OCI-P5x cells, without rucaparib
# [15] = at 0.0195 µM, OCI-C5x cells, with rucaparib 10 µM, 100% = cells with rucaparib alone
# [16] = at 0.0195 µM, OCI-C5x cells, without rucaparib
# [17] = at 0.0195 µM, OCI-P5x cells, with rucaparib 20 µM, 100% = cells with rucaparib alone
# [18] = at 0.0195 µM, OCI-P5x cells, without rucaparib
# [19] = at 0.0781 µM, OCI-C5x cells, with rucaparib 10 µM, 100% = cells with rucaparib alone
# [20] = at 0.0781 µM, OCI-C5x cells, without rucaparib
# [21] = at 0.0781 µM, OCI-P5x cells, with rucaparib 20 µM, 100% = cells with rucaparib alone
# [22] = at 0.0781 µM, OCI-P5x cells, without rucaparib
# [23] = at 0.313 µM, OCI-C5x cells, with rucaparib 10 µM, 100% = cells with rucaparib alone
# [24] = at 0.313 µM, OCI-C5x cells, without rucaparib
# [25] = at 0.313 µM, OCI-P5x cells, with rucaparib 20 µM, 100% = cells with rucaparib alone
# [26] = at 0.313 µM, OCI-P5x cells, without rucaparib
# [27] = at 1.25 µM, OCI-C5x cells, with rucaparib 10 µM, 100% = cells with rucaparib alone
# [28] = at 1.25 µM, OCI-C5x cells, without rucaparib
# [29] = at 1.25 µM, OCI-P5x cells, with rucaparib 20 µM, 100% = cells with rucaparib alone
# [30] = at 1.25 µM, OCI-P5x cells, without rucaparib
# [31] = at 5 µM, OCI-C5x cells, with rucaparib 10 µM, 100% = cells with rucaparib alone
# [32] = at 5 µM, OCI-C5x cells, without rucaparib
compound,measurement,setting,value
Cc1cc(NC(=O)c2cccc(NC(=O)/C=C/CN(C)C)c2)ccc1Nc1nccc(-c2cccnc2)n1,viability,[1],83.9% (active)
same,viability,[2],108%
CO[C@H]1C[C@H]2CC[C@@H](C)[C@@](O)(O2)C(=O)C(=O)N2CCCC[C@H]2C(=O)O[C@H]([C@H](C)C[C@@H]2CC[C@H](OP(C)(C)=O)[C@H](OC)C2)CC(=O)[C@H](C)/C=C(\C)[C@@H](O)[C@@H](OC)C(=O)[C@H](C)C[C@H](C)/C=C/C=C/C=C/1C,viability,[3],115%
same,viability,[4],103%
same,viability,[5],79.2% (active)
same,viability,[6],65.5% (active)
same,viability,[7],102%
same,viability,[8],97.3% (active)
same,viability,[9],77.8% (active)
same,viability,[10],59.6% (active)
same,viability,[11],97.3% (active)
same,viability,[12],90.1% (active)
same,viability,[13],76.6% (active)
same,viability,[14],61.2% (active)
same,viability,[15],103%
same,viability,[16],93.1% (active)
same,viability,[17],76.4% (active)
same,viability,[18],63% (active)
same,viability,[19],103%
same,viability,[20],96.7% (active)
same,viability,[21],76.7% (active)
same,viability,[22],60.3% (active)
same,viability,[23],108%
same,viability,[24],95.8% (active)
same,viability,[25],75.8% (active)
same,viability,[26],60.4% (active)
same,viability,[27],104%
same,viability,[28],94.5% (active)
same,viability,[29],82.1% (active)
same,viability,[30],60.8% (active)
same,viability,[31],114%
same,viability,[32],102%
same,viability,[1],74.3% (active)
same,viability,[2],59.8% (active)
CC(C)C[C@H](NP(=O)(O)O[C@@H]1O[C@@H](C)[C@H](O)[C@@H](O)[C@H]1O)C(=O)N[C@@H](Cc1c[nH]c2ccccc12)C(=O)O,viability,[3],124%
same,viability,[4],113%
same,viability,[5],105%
same,viability,[6],99.9% (active)
same,viability,[7],127%
same,viability,[8],113%
same,viability,[9],97.2% (active)
same,viability,[10],103%
same,viability,[11],127%
same,viability,[12],116%
same,viability,[13],104%
same,viability,[14],96.5% (active)
same,viability,[15],122%
same,viability,[16],106%
same,viability,[17],101%
same,viability,[18],93.9% (active)
same,viability,[19],121%
same,viability,[20],107%
same,viability,[21],99.3% (active)
same,viability,[22],96.3% (active)
same,viability,[23],124%
same,viability,[24],103%
same,viability,[25],98.1% (active)
same,viability,[26],98.7% (active)
same,viability,[27],132%
same,viability,[28],117%
same,viability,[29],94.3% (active)
same,viability,[30],91.1% (active)
same,viability,[31],123%
same,viability,[32],104%
same,viability,[1],88.8% (active)
same,viability,[2],92% (active)
c1ccc(Cn2c(-c3ccc(OC[C@H](C4CCNCC4)n4c(-c5ccccc5)nc5ccccc54)cc3)nc3ccccc32)cc1,viability,[3],117%
same,viability,[4],110%
same,viability,[5],90.3% (active)
same,viability,[6],96.7% (active)
same,viability,[7],123%
same,viability,[8],125%
same,viability,[9],98.1% (active)
same,viability,[10],99.5% (active)
same,viability,[11],125%
same,viability,[12],126%
same,viability,[13],99.2% (active)
same,viability,[14],101%
same,viability,[15],121%
same,viability,[16],107%
same,viability,[17],96.1% (active)
same,viability,[18],106%
same,viability,[19],110%
same,viability,[20],117%
same,viability,[21],95.8% (active)
same,viability,[22],105%
same,viability,[23],118%
same,viability,[24],120%
same,viability,[25],105%
same,viability,[26],109%
same,viability,[27],130%
same,viability,[28],131%
same,viability,[29],33.8% (active)
same,viability,[30],102%
same,viability,[31],1.56% (active)
same,viability,[32],3.14% (active)
same,viability,[1],1.07% (active)
same,viability,[2],1.44% (active)
CO[C@H]1/C=C\C=C(\C)C(=O)NC2=CC(=O)C(NCCN(C)C)=C(C[C@@H](C)C[C@H](OC)[C@H](O)[C@@H](C)/C=C(\C)[C@@H]1OC(N)=O)C2=O,viability,[3],108%
same,viability,[4],108%
same,viability,[5],120%
same,viability,[6],116%
same,viability,[7],109%
same,viability,[8],109%
same,viability,[9],114%
same,viability,[10],114%
same,viability,[11],107%
same,viability,[12],107%
same,viability,[13],117%
same,viability,[14],117%
same,viability,[15],118%
same,viability,[16],82.9% (active)
same,viability,[17],50.4% (active)
same,viability,[18],17.3% (active)
same,viability,[19],91.8% (active)
same,viability,[20],27.4% (active)
same,viability,[21],17.4% (active)
same,viability,[22],9.22% (active)
same,viability,[23],26.5% (active)
same,viability,[24],10.1% (active)
same,viability,[25],7.13% (active)
same,viability,[26],5.68% (active)
same,viability,[27],7.91% (active)
same,viability,[28],4.98% (active)
same,viability,[29],6.01% (active)
same,viability,[30],3.54% (active)
same,viability,[31],8.19% (active)
same,viability,[32],4.12% (active)
same,viability,[1],4.71% (active)
same,viability,[2],2.66% (active)
COc1ccc(C2=N[C@@H](c3ccc(Cl)cc3)[C@H](c3ccc(Cl)cc3)N2C(=O)N2CCNC(=O)C2)c(OC(C)C)c1,viability,[3],118%
same,viability,[4],104%
same,viability,[5],90.9% (active)
same,viability,[6],90.5% (active)
same,viability,[7],117%
same,viability,[8],104%
same,viability,[9],94.2% (active)
same,viability,[10],89.4% (active)
same,viability,[11],122%
same,viability,[12],106%
same,viability,[13],97.7% (active)
same,viability,[14],95.5% (active)
same,viability,[15],106%
same,viability,[16],100%
same,viability,[17],96.2% (active)
same,viability,[18],95.8% (active)
same,viability,[19],113%
same,viability,[20],99.5% (active)
same,viability,[21],100%
same,viability,[22],96.7% (active)
same,viability,[23],97.4% (active)
same,viability,[24],101%
same,viability,[25],104%
same,viability,[26],99.4% (active)
same,viability,[27],93.7% (active)
same,viability,[28],100%
same,viability,[29],97.7% (active)
same,viability,[30],101%
same,viability,[31],84.5% (active)
same,viability,[32],95.4% (active)
same,viability,[1],89.7% (active)
same,viability,[2],91.3% (active)
Nc1ncn([C@@H]2O[C@H](CO)[C@@H](O)[C@@H]2O)c(=O)n1,viability,[3],104%
same,viability,[4],128%
same,viability,[5],103%
same,viability,[6],125%
same,viability,[7],108%
same,viability,[8],132%
same,viability,[9],102%
same,viability,[10],123%
same,viability,[11],114%
same,viability,[12],122%
same,viability,[13],102%
same,viability,[14],116%
same,viability,[15],114%
same,viability,[16],129%
same,viability,[17],110%
same,viability,[18],119%
same,viability,[19],117%
same,viability,[20],119%
same,viability,[21],110%
same,viability,[22],122%
same,viability,[23],112%
same,viability,[24],124%
same,viability,[25],114%
same,viability,[26],122%
same,viability,[27],110%
same,viability,[28],123%
same,viability,[29],105%
same,viability,[30],111%
same,viability,[31],107%
same,viability,[32],109%
same,viability,[1],97.7% (active)
same,viability,[2],99.1% (active)
CC1=C(/C=C/C(C)=C\C=C\C(C)=C/C(=O)O)C(C)(C)CCC1,viability,[3],112%
same,viability,[4],108%
same,viability,[5],94.7% (active)
same,viability,[6],87.1% (active)
same,viability,[7],115%
same,viability,[8],105%
same,viability,[9],78.9% (active)
same,viability,[10],65.9% (active)
same,viability,[11],111%
same,viability,[12],109%
same,viability,[13],81.7% (active)
same,viability,[14],101%
same,viability,[15],103%
same,viability,[16],106%
same,viability,[17],99% (active)
same,viability,[18],97.6% (active)
same,viability,[19],105%
same,viability,[20],109%
same,viability,[21],96.7% (active)
same,viability,[22],97.6% (active)
same,viability,[23],108%
same,viability,[24],106%
same,viability,[25],93.9% (active)
same,viability,[26],96.4% (active)
same,viability,[27],103%
same,viability,[28],105%
same,viability,[29],92.6% (active)
same,viability,[30],92.3% (active)
same,viability,[31],96.2% (active)
same,viability,[32],104%
same,viability,[1],84.1% (active)
same,viability,[2],82.8% (active)
CC(=O)[C@]1(O)Cc2c(O)c3c(c(O)c2[C@H](O[C@H]2C[C@H](N)[C@H](O)[C@H](C)O2)C1)C(=O)c1ccccc1C3=O,viability,[3],107%
same,viability,[4],103%
same,viability,[5],110%
same,viability,[6],115%
same,viability,[7],105%
same,viability,[8],107%
same,viability,[9],107%
same,viability,[10],112%
same,viability,[11],104%
same,viability,[12],73.9% (active)
same,viability,[13],110%
same,viability,[14],96.9% (active)
same,viability,[15],148%
same,viability,[16],112%
same,viability,[17],74% (active)
same,viability,[18],36.9% (active)
same,viability,[19],82.5% (active)
same,viability,[20],7.56% (active)
same,viability,[21],55.5% (active)
same,viability,[22],12.2% (active)
same,viability,[23],3.18% (active)
same,viability,[24],1.75% (active)
same,viability,[25],19% (active)
same,viability,[26],7.09% (active)
same,viability,[27],1.52% (active)
same,viability,[28],1.48% (active)
same,viability,[29],9.24% (active)
same,viability,[30],4.04% (active)
same,viability,[31],3.72% (active)
same,viability,[32],3.03% (active)

# Reference: PubChem BioAssay
